From PubChem BioAssay (NCI)
This is part of a sample that, as a whole, favours compounds with a hit. Of some 83,000 tested, about 20% had one in any assay.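 Growth was measured after 48 h exposure to one concentration of compound in 96-well plates. Values under 10 count as active.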 Calls of active or inactive are those of the source.

What was measured:
Assay in all cases: NCI-60 one-dose screen, 48 h (100 = growth as untreated, 0 = no growth, -100 = all killed)
Conditions in all cases: 10 µM unless noted
SK-MEL-2 melanoma = tested on: SK-MEL-2 melanoma
EKVX NSCLC = tested on: EKVX NSCLC
SN12C renal = tested on: SN12C renal
UO-31 renal = tested on: UO-31 renal
TK-10 renal = tested on: TK-10 renal
ACHN renal = tested on: ACHN renal
CAKI-1 renal = tested on: CAKI-1 renal
A498 renal = tested on: A498 renal
CCRF-CEM leukemia = tested on: CCRF-CEM leukemia
MOLT-4 leukemia = tested on: MOLT-4 leukemia

O=C(CCCCCCCCC(=O)N/N=C\c1cc(Cl)ccc1O)N/N=C\c1cc(Cl)ccc1O
growth (SK-MEL-2 melanoma): 18.6% (inactive) | growth (EKVX NSCLC): 54.7% (inactive) | growth (SN12C renal): 28.7% (inactive) | growth (UO-31 renal): 19% (inactive) | growth (TK-10 renal): 45.7% (inactive) | growth (ACHN renal): 9.47% (active) | growth (CAKI-1 renal): 11.6% (inactive) | growth (A498 renal): 73.4% (inactive) | growth (CCRF-CEM leukemia): 12.1% (inactive) | growth (MOLT-4 leukemia): 15.3% (inactive)

N#Cc1c(NC(=O)c2cccs2)[n+]([O-])c2ccc(Cl)cc2[n+]1[O-]
growth (SK-MEL-2 melanoma): 59.3% (inactive) | growth (EKVX NSCLC): 98.7% (inactive) | growth (SN12C renal): 99.8% (inactive) | growth (UO-31 renal): 98.6% (inactive) | growth (TK-10 renal): 118% (inactive) | growth (ACHN renal): 99.5% (inactive) | growth (CAKI-1 renal): 73% (inactive) | growth (A498 renal): 41.4% (inactive) | growth (CCRF-CEM leukemia): 95.9% (inactive) | growth (MOLT-4 leukemia): 97.3% (inactive)

COc1ccc(/C=C/C(=O)c2cc3c(N)c(C(=O)Nc4ccc(OC)cc4)sc3nc2C)cc1
growth (SK-MEL-2 melanoma): 15.4% (inactive) | growth (EKVX NSCLC): 45.2% (inactive) | growth (SN12C renal): 31.6% (inactive) | growth (UO-31 renal): 41% (inactive) | growth (TK-10 renal): 40.8% (inactive) | growth (ACHN renal): 42.6% (inactive) | growth (CAKI-1 renal): 24.8% (inactive) | growth (A498 renal): 18.6% (inactive) | growth (CCRF-CEM leukemia): 19.9% (inactive) | growth (MOLT-4 leukemia): 33.3% (inactive)

CC(C)CN1CC(C(=O)Nc2ccc3c(c2)-c2ccccc2C3)CC1=O (stereo not given)
growth (SK-MEL-2 melanoma): 81.8% [50 µM] (inactive) | growth (EKVX NSCLC): 70.8% [50 µM] (inactive) | growth (SN12C renal): 72.5% [50 µM] (inactive) | growth (UO-31 renal): 43.7% [50 µM] (inactive) | growth (TK-10 renal): 87.2% [50 µM] (inactive) | growth (ACHN renal): 64.8% [50 µM] (inactive) | growth (CAKI-1 renal): 62.5% [50 µM] (inactive) | growth (A498 renal): 85.8% [50 µM] (inactive) | growth (CCRF-CEM leukemia): 74.5% [50 µM] (inactive) | growth (MOLT-4 leukemia): 61.8% [50 µM] (inactive)

CCOC(=O)NN1CC(O)=C(c2nc(-c3ccc(Br)cc3)cs2)C1=N
growth (SK-MEL-2 melanoma): 128% (inactive) | growth (EKVX NSCLC): 104% (inactive) | growth (SN12C renal): 161% (inactive) | growth (UO-31 renal): 87% (inactive) | growth (TK-10 renal): 116% (inactive) | growth (ACHN renal): 111% (inactive) | growth (CAKI-1 renal): 92.9% (inactive) | growth (A498 renal): 93.4% (inactive) | growth (CCRF-CEM leukemia): 86.2% (inactive) | growth (MOLT-4 leukemia): 75.9% (inactive)

CC1(C)CC2=C3C=C[C@@H]4[C@@]5(C)CC[C@H](O)C(C)(C)[C@@H]5CC[C@@]4(C)[C@]3(C)CC[C@@]2(C(=O)O)CC1=O
growth (SK-MEL-2 melanoma): 37.1% (inactive) | growth (EKVX NSCLC): 61.4% (inactive) | growth (SN12C renal): 54.4% (inactive) | growth (UO-31 renal): 16.5% (inactive) | growth (TK-10 renal): 33.5% (inactive) | growth (ACHN renal): 13% (inactive) | growth (CAKI-1 renal): 28.2% (inactive) | growth (A498 renal): 57% (inactive) | growth (CCRF-CEM leukemia): 25.2% (inactive) | growth (MOLT-4 leukemia): 44.2% (inactive)

CCCCCCCCn1ccc2cc(NC(=O)Cn3cc(CN4CCC(C)CC4)nn3)ccc21
growth (SK-MEL-2 melanoma): 50.3% (inactive) | growth (EKVX NSCLC): 79% (inactive) | growth (SN12C renal): 33.5% (inactive) | growth (UO-31 renal): -87.7% (active) | growth (TK-10 renal): 80.7% (inactive) | growth (ACHN renal): 55.1% (inactive) | growth (CAKI-1 renal): 11.3% (inactive) | growth (A498 renal): 87.6% (inactive) | growth (CCRF-CEM leukemia): -12% (active) | growth (MOLT-4 leukemia): 3.1% (active)

C#Cc1cccc(Oc2ccc(NC(=O)CCl)cc2)c1
growth (SK-MEL-2 melanoma): 61.8% [8.25 µM] (inactive) | growth (EKVX NSCLC): 82.3% [8.25 µM] (inactive) | growth (SN12C renal): 37.6% [8.25 µM] (inactive) | growth (UO-31 renal): 52.8% [8.25 µM] (inactive) | growth (TK-10 renal): 93% [8.25 µM] (inactive) | growth (ACHN renal): 70.1% [8.25 µM] (inactive) | growth (CAKI-1 renal): 36.9% [8.25 µM] (inactive) | growth (A498 renal): 102% [8.25 µM] (inactive) | growth (CCRF-CEM leukemia): 2.35% [8.25 µM] (active) | growth (MOLT-4 leukemia): 0.835% [8.25 µM] (active)

CCCCCCCCCCCCCCCCCCOc1ccccc1CC(=O)NCC[N+]1(C)CCOCC1
growth (SK-MEL-2 melanoma): 74.6% (inactive) | growth (EKVX NSCLC): 91.3% (inactive) | growth (SN12C renal): 40.5% (inactive) | growth (UO-31 renal): 77.3% (inactive) | growth (TK-10 renal): 7.69% (active) | growth (ACHN renal): 84.5% (inactive) | growth (CAKI-1 renal): 98.6% (inactive) | growth (A498 renal): 67.4% (inactive) | growth (CCRF-CEM leukemia): -36.4% (active) | growth (MOLT-4 leukemia): 14.6% (inactive)

CCCC(O)Cn1ncc(C(=O)OCC)c1NC(=O)NCc1cccc(F)c1 (stereo not given)
growth (SK-MEL-2 melanoma): 90.7% (inactive) | growth (EKVX NSCLC): 97.8% (inactive) | growth (SN12C renal): 99.8% (inactive) | growth (UO-31 renal): 79.3% (inactive) | growth (TK-10 renal): 87.5% (inactive) | growth (ACHN renal): 96.6% (inactive) | growth (CAKI-1 renal): 84.6% (inactive) | growth (A498 renal): 108% (inactive) | growth (CCRF-CEM leukemia): 90.1% (inactive) | growth (MOLT-4 leukemia): 70.6% (inactive)

O=C1NC(=C(Cl)Cl)/C(=N/S(=O)(=O)N2CCCCC2)N1
growth (SK-MEL-2 melanoma): 40.7% (inactive) | growth (EKVX NSCLC): -23.9% (active) | growth (SN12C renal): 23.5% (inactive) | growth (UO-31 renal): 39.7% (inactive) | growth (TK-10 renal): 13.9% (inactive) | growth (ACHN renal): 26.8% (inactive) | growth (CAKI-1 renal): 46% (inactive) | growth (A498 renal): 132% (inactive) | growth (CCRF-CEM leukemia): -63.3% (active) | growth (MOLT-4 leukemia): -48.7% (active)

Oc1c(Cl)cc(Cl)c2ccc(Cn3cc(-c4cccc(C(F)(F)F)c4)nn3)nc12
growth (SK-MEL-2 melanoma): 93.8% (inactive) | growth (EKVX NSCLC): 80.1% (inactive) | growth (SN12C renal): 84.6% (inactive) | growth (UO-31 renal): 73.4% (inactive) | growth (TK-10 renal): 99.7% (inactive) | growth (ACHN renal): 47.9% (inactive) | growth (CAKI-1 renal): 31.1% (inactive) | growth (A498 renal): 91.1% (inactive) | growth (CCRF-CEM leukemia): 6.72% (active) | growth (MOLT-4 leukemia): 3.08% (active)

c1ccc(CNc2ccc3nc(CCC4CCCCC4)[nH]c3c2)cc1
growth (SK-MEL-2 melanoma): 82.8% (inactive) | growth (EKVX NSCLC): 75.7% (inactive) | growth (SN12C renal): 62.8% (inactive) | growth (UO-31 renal): 37.5% (inactive) | growth (TK-10 renal): 84.2% (inactive) | growth (ACHN renal): 87% (inactive) | growth (CAKI-1 renal): 66.7% (inactive) | growth (A498 renal): 42.7% (inactive) | growth (CCRF-CEM leukemia): 59.2% (inactive) | growth (MOLT-4 leukemia): 51.2% (inactive)

Cc1cc(F)ccc1S(=O)(=O)Nc1cc(-c2c(O)ccc3ccccc23)c(O)c2ccccc12
growth (SK-MEL-2 melanoma): 5.32% (active) | growth (EKVX NSCLC): 19% (inactive) | growth (SN12C renal): 46.6% (inactive) | growth (UO-31 renal): 20.3% (inactive) | growth (TK-10 renal): 72.7% (inactive) | growth (ACHN renal): -7.97% (active) | growth (CAKI-1 renal): 51.5% (inactive) | growth (A498 renal): 57.7% (inactive) | growth (CCRF-CEM leukemia): 21.9% (inactive) | growth (MOLT-4 leukemia): 17.6% (inactive)
